# In PubChem BioAssay (Tox21):
# Results filed as inconclusive are left out. Active and inactive are the calls of the source. The call rests on the fitted dose curve; in most records, active means well fitted cell-killing curve with a large enough effect in the repeat runs; inconclusive means weak or mixed curves, or effect the other way; inactive means flat fitted curve, though single readings scatter.
# Assay: qHTS assay to identify small molecule agonists of the sonic hedgehog signaling (Shh) pathway - cell viability counter screen (AID 1259366); further: nearly all actives have a fitted effect of over 50% in size
# Conditions: NIH/3T3 Gli1-Luc viability, CellTiter-Fluor, 24 h; series mostly up to 92.4 µM; viability change, negative = cytotoxic: at the top concentration
# Text: National Center for Advancing Translational Sciences [NCATS]
# NIH Chemical Genomics Center [NCGC]
# U.S. Environmental Protection Agency [EPA]
# National Institutes of Environmental Health Sciences [NIEHS]
# National Toxicology Program [NTP]
# U.S. Food and Drug Administration [FDA]
# The sonic hedgehog (Shh) pathway is essential for normal embryonic development. Dysregulation of the Shh pathway can cause severe developmental defects in organs. Therefore chemicals that interfere with the pathway are potential developmental toxicants. A cell line designated 3T3Gli1-Luc (DMB/OARSA/CFSAN/FDA, Laurel, MD), a NIH/3T3 derived clone containing stably integrated Gli1-Luc reporter is used to detect chemical interference of the Shh pathway, by changes in the expression of the firefly Luc gene under the control of the Gli1 transcriptional response element. This cell line was used to screen Tox21 libraries for identifying and prioritizing the potential developmental toxicants that interfere Shh pathway. The cytotoxicity of the compounds was tested in parallel by measuring the cell viability using CellTiter-Fluor assay system (Promega, Madison, WI) in the same wells.
# Tox21 Assay Protocol Summary:
# 3T3 Gli1-Luc cells were dispensed at 2,000 per well in 5uL of culture medium into white solid bottom 1536-well plates (Greiner Bio-One, Monroe, NC) using a Multidrop Combi (Thermo Scientific, Waltham, MA) dispenser. The assay plates were incubated at 37 C and 5% CO2 for 4hr, and then 23nL of compounds dissolved in DMSO and positive control were transferred using a Pintool station (Wako, San Diego, CA). The assay plates were incubated at 37C and 5% CO2 for 24hr. For viability read, after 23hr of compound treatment, 1uL of CellTiter-Fluor reagent (Promega Corporation, Madison, WI) was added to each well of the assay plates using Flying Reagent Dispenser (FRD, Aurora Discovery, San Diego, CA) and incubated the assay plates at 37C for 1hr. The fluorescence signal was quantified using a ViewLux plate reader (Perkin Elmer, Shelton, CT).
# On the % scale 0 is the no-effect control and ±100 the full control effect.
row,SMILES,"viability change, negative = cytotoxic"
1,C=C(C)C(=O)OCCOCCOCCOCCOC(=O)C(=C)C,-11.7% (inactive)
2,CC(C)CC(C)(N)C#N (stereo not given),-0.962% (inactive)
3,CCCCCCC#CC(=O)OC,4.92% (inactive)
4,CCN1C=CN(C)C1C (stereo not given),0.255% (inactive)
5,CCN(C=O)CC,-7.06% (inactive)
6,CC(=O)c1cnccn1,4.47% (inactive)
7,CN(C)CCN(C)CCN(C)C,0.0381% (inactive)
8,CCCCCCCCN1CCCC1=O,0.032% (inactive)
9,COc1ccccc1OCC1CNC(=O)O1 (stereo not given),0.585% [at 42.5 µM] (inactive)
10,CCCC(C)C(=O)OCC (stereo not given),5.24% (inactive)
11,CCN[C@@H]1C[C@H](N)[C@@H](OC2OC(CN)=CCC2N)[C@H](O)[C@H]1O[C@H]1OC[C@](C)(O)[C@H](NC)[C@H]1O (stereo not given in full),-1.56% [at 0.349 µM] (inactive)
12,COc1cc(-c2ccc(=O)[nH]n2)ccc1OC(F)F,-5.36% [at 42.5 µM] (inactive)
13,C=CCCC(=O)O,-10.6% (inactive)
14,CCCCOCCOC(=O)CCCCCCCCC(=O)OCCOCCCC,1.14% (inactive)
15,CCOC(=O)COC(=O)c1ccccc1C(=O)OCC,11.9% (inactive)
16,CCCCOCCOC(=O)COc1cc(Cl)c(Cl)cc1Cl,5.85% (inactive)
17,Cc1ccc(C(=O)c2ccc(CC(=O)O)n2C)cc1,-1.1% [at 42.5 µM] (inactive)
18,C[N+]1(CC2COC(c3ccccc3)(c3ccccc3)O2)CCCCC1 (stereo not given),9.08% [at 19 µM] (inactive)
19,O=CN(CCO)CCO,2.09% (inactive)
20,COC(=O)Nc1ccc(Cl)c(Cl)c1,1.89% (inactive)

row,SMILES,"viability change, negative = cytotoxic"
1,O=C(CO)[C@@H](O)[C@H](O)[C@@H](O)CO,-7.49% [at 42.5 µM] (inactive)
2,CC(C)(CCC(=O)O)C(=O)O,-5.54% (inactive)
3,CCCCc1ccc2c(n1)[C@@H](c1ccc(OC)cc1C[C@H](C)C(=O)O)[C@H](C(=O)O)[C@H]2c1ccc2c(c1)OCO2,1.51% (inactive)
4,NO,9.53% (inactive)
5,C[C@@H]1C[C@H]2[C@@H]3C[C@H](F)C4=CC(=O)C(Cl)=C[C@]4(C)[C@@]3(F)[C@@H](O)C[C@]2(C)[C@@]1(O)C(=O)CO,21.4% [at 42.5 µM] (inactive)
6,CC1=NS(=O)(=O)c2cc(Cl)ccc2N1,1.28% [at 42.5 µM] (inactive)
7,Cc1ccccc1N=C(N)N=C(N)N,-6.86% (inactive)
8,O=C(O)CNC(=O)c1ccc(CO)o1,-9.41% (inactive)
9,Cc1nc(C2CCCCC2)c(-c2ccc(S(N)(=O)=O)c(F)c2)o1,3.04% [at 42.5 µM] (inactive)
10,CC(=O)OCC(=O)[C@@]1(O)[C@H](C)C[C@H]2[C@@H]3CCC4=CC(=O)C=C[C@]4(C)[C@@]3(F)[C@@H](O)C[C@@]21C,2.17% [at 42.5 µM] (inactive)
11,CC(C)(C#N)Nc1nc(Cl)nc(NC2CC2)n1,1.72% (inactive)
12,C[C@H]1C[C@H]2[C@@H]3CCC4=CC(=O)C=C[C@]4(C)[C@H]3C(=O)C[C@]2(C)[C@@]1(O)C(=O)CO,4.85% [at 42.5 µM] (inactive)
13,CNC(=O)Nc1ccc(Cl)c(Cl)c1,1.12% (inactive)
14,CO[C@@]1(NC(=O)C(C(=O)O)c2ccc(O)cc2)C(=O)N2C(C(=O)O)=C(CSc3nnnn3C)CO[C@@H]21 (stereo not given in full),1.29% [at 42.5 µM] (inactive)
15,C1CCC2(CCCCO2)OC1,-0.0362% (inactive)
16,CCCCCC(C)N (stereo not given),-0.497% [at 42.5 µM] (inactive)
17,CC(=O)Nc1ccc(OCC(O)CNC(C)C)cc1 (stereo not given),-1.35% [at 42.5 µM] (inactive)
18,CC(=O)c1ccccc1[N+](=O)[O-],-1.97% (inactive)
19,C[C@H]1[C@H](NC(=O)/C(=N/OC(C)(C)C(=O)O)c2csc(N)n2)C(=O)N1S(=O)(=O)O (stereo in doubt),-0.859% [at 42.5 µM] (inactive)
20,N[C@H](C(=O)O)[C@@H](O)c1ccc(O)c(O)c1,-1.5% [at 42.5 µM] (inactive)
